Records with an inconclusive call do not appear. The source made the active and inactive calls. The calls were made as follows, unless noted: active = hit-call score of the fitted dose curve at least 0.9, where 1 is the maximum; inconclusive = response in the unintended direction; inactive = score below 0.9.
Assays:
[1] = ATG_NF_kB_CIS: Attagene CIS-FACTORIAL HepG2 Assay for human Nuclear Factor Kappa B (NF-kB) (AID 2282991; active = hit-call score of the fitted dose curve at least 0.9, where 1 is the maximum; inactive = score below 0.9); details: HepG2 Attagene cis-factorial NF-kB reporter mRNA; actives raise or lower the signal
Procedure, shortened: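 Endpoint from a 52-component multiplexed HepG2 reporter panel: cis-regulated transcription units transiently transfected, 24 h dosing, reporter mRNA quantified by RT-PCR and capillary electrophoresis, scored as increase or decrease against DMSO.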

[2] = ATG_NRF2_ARE_CIS: Attagene CIS-FACTORIAL HepG2 Assay for human Nuclear Factor Erythroid 2 Related Factor 2 (NFR2) response to Antioxidant Response Elements (ARE) (AID 2282992; active = hit-call score of the fitted dose curve at least 0.9, where 1 is the maximum; inactive = score below 0.9;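 as to AC50: reporter mRNA level measured by RT-PCR and capillary electrophoresis fluorescence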); details: HepG2 Attagene ARE/NRF2 reporter, transcription factor activity; actives raise or lower the signal
Procedure, shortened: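 Readout: reporter mRNA quantified by RT-PCR plus FAM-labelled primer extension, HpaI digestion and capillary electrophoresis, 24 h after dosing transfected HepG2 cells. Gain or loss of signal is fitted bidirectionally against DMSO baseline.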

[3] = ATG_Oct_MLP_CIS: Attagene CIS-FACTORIAL HepG2 Assay for human Octamer-Binding Transcription Factor (Oct) (AID 2282993; active = hit-call score of the fitted dose curve at least 0.9, where 1 is the maximum; inactive = score below 0.9); details: HepG2 Attagene cis-factorial Oct reporter, mRNA; actives raise or lower the signal
Procedure, shortened: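 HepG2, transient MRTU transfection, cis promoter elements; 24 h dosing; RT-PCR/CE fluorescence read-out of reporter mRNA; fit both directions vs DMSO.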

[4] = target: Cellular tumor antigen p53 (Homo sapiens) (UniProt P04637); assay: ATG_p53_CIS: Attagene CIS-FACTORIAL HepG2 Assay for human p53 Transcription Factor (AID 2282994; active = hit-call score of the fitted dose curve at least 0.9, where 1 is the maximum; inactive = score below 0.9); details: HepG2 p53 cis-element reporter, Attagene mRNA; actives raise or lower the signal
Procedure, shortened: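 Read-out: reporter mRNA by RT-PCR plus capillary electrophoresis with fluorescence detection. Human HepG2 liver cells carried transfected multi-reporter cis-element constructs, dosed 24 h. Gain or loss of signal fitted bidirectionally against DMSO control.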

[5] = target: human Peroxisome Proliferator-activated Receptor alpha (PPARa), PPARA (gene 5465) (UniProt Q07869); assay: ATG_PPARa_TRANS: Attagene TRANS-FACTORIAL HepG2 Assay for human Peroxisome Proliferator-activated Receptor alpha (PPARa) (AID 2283001);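 as to AC50: potency for gain of reporter signal over DMSO so agonist or activator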
Procedure, shortened: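 Reporter transcripts quantified by RT-PCR plus capillary electrophoresis after 24 h treatment, fitted upward relative to DMSO. Cells: human HepG2 transiently carrying multiple GAL4-UAS reporter units driven by NR-Gal4 chimeras.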

[6] = target: human Peroxisome Proliferator-activated Receptor delta (PPARd), PPARD (gene 5467) (UniProt Q03181); assay: ATG_PPARd_TRANS: Attagene TRANS-FACTORIAL HepG2 Assay for human Peroxisome Proliferator-activated Receptor delta (PPARd) (AID 2283002)
Procedure, shortened: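 Cell-based TRANS reporter: HepG2, transient MRTU transfection, 24 h exposure. Readout = reporter mRNA (RT-PCR/CE, 6-FAM). Gain-of-signal fit vs DMSO control.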

[7] = target: Retinoic acid receptor alpha (Homo sapiens) (UniProt P10276); assay: ATG_RARa_TRANS: Attagene TRANS-FACTORIAL HepG2 Assay for human Retinoic Acid Receptor alpha (RARa) (AID 2283005)
Procedure, shortened: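 Reporter transcripts, measured by RT-PCR with fluorescent labeling and capillary electrophoresis after 24 h dosing, reflect activity of an exogenous human RARa–GAL4 fusion in transiently transfected HepG2. Fitted for increase relative to DMSO.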

[8] = target: Nuclear receptor subfamily 1 group I member 2 (Homo sapiens) (UniProt O75469); assay: ATG_PXR_TRANS: Attagene TRANS-FACTORIAL HepG2 Assay for human Pregnane X Receptor (PXR) (AID 2283008)
Procedure, shortened: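 Trans-factorial format: exogenous NR-Gal4 fusion activity, not endogenous factor, in transfected human HepG2 liver cells. After 24 h dosing, RNA isolated, reverse-transcribed, amplified and resolved by capillary electrophoresis; induction scored versus DMSO.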

[9] = target: human RAR-related Orphan Receptor beta (RORb), RORB (gene 6096) (UniProt Q92753); assay: ATG_RORb_TRANS: Attagene TRANS-FACTORIAL HepG2 Assay for human RAR-related Orphan Receptor beta (RORb) (AID 2283010)
Procedure, shortened: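 Read-out is reporter mRNA induction, quantified by RT-PCR with fluorescent capillary electrophoresis, 24 h post-dose in transiently transfected HepG2 expressing exogenous NR-Gal4 chimera. Activity fitted upward versus DMSO.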

[10] = target: human RAR-related Orphan Receptor gamma (RORg), RORC (gene 6097) (UniProt P51449); assay: ATG_RORg_TRANS: Attagene TRANS-FACTORIAL HepG2 Assay for human RAR-related Orphan Receptor gamma (RORg) (AID 2283011)
Procedure, shortened: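 Activity is scored as increase in GAL4-UAS reporter mRNA over DMSO, detected by fluorescent RT-PCR and capillary electrophoresis in HepG2 cells transiently expressing a RORg-Gal4 chimera, 24 h after dosing.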

[11] = target: human Retinoic Acid Receptor beta (RARb), RARB (gene 5915) (UniProt P10826); assay: ATG_RARb_TRANS: Attagene TRANS-FACTORIAL HepG2 Assay for human Retinoic Acid Receptor beta (AID 2283004)
Procedure, shortened: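 HepG2, transient MRTU transfection, NR–Gal4 chimera, 24 h treatment; RT-PCR plus CE fluorescence detection of reporter mRNA; gain of signal vs DMSO.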

[12] = target: Peroxisome proliferator-activated receptor gamma (Homo sapiens) (UniProt P37231); assay: ATG_PPARg_TRANS: Attagene TRANS-FACTORIAL HepG2 Assay for human Peroxisome Proliferator-activated Receptor-gamma (PPARg) (AID 2283007)
Procedure, shortened: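 Endpoint reflects upward reporter mRNA change versus DMSO controls. Setup: transiently transfected HepG2, GAL4-UAS reporters driven by chimeric NR-Gal4, 24 h incubation, RT-PCR with capillary electrophoresis read-out.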

[13] = target: human Retinoic Acid Receptor gamma (RARg), RARG (gene 5916) (UniProt P13631); assay: ATG_RARg_TRANS: Attagene TRANS-FACTORIAL HepG2 Assay for human Retinoic Acid Receptor gamma (RARg) (AID 2283009);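 as to AC50: AC50 is for reporter induction above DMSO meaning RARg activation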
Procedure, shortened: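 Transactivation of exogenous RARg-Gal4 fusion measured as reporter transcript induction after 24 h in transfected HepG2 cells. RNA reverse-transcribed, amplified, fluorescently labeled and resolved by capillary electrophoresis; increase relative to DMSO.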

[14] = target: Retinoic acid receptor RXR-alpha (Homo sapiens) (UniProt P19793); assay: ATG_RXRa_TRANS: Attagene TRANS-FACTORIAL HepG2 Assay for human Retinoid X Receptor alpha (RXRa) (AID 2283012)
Procedure, shortened: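 TRANS format reporting activity of exogenous RXRa-Gal4 chimera in transiently transfected HepG2, 24 h exposure. Reporter transcripts quantified by RT-PCR with capillary electrophoresis, with gain of signal scored relative to DMSO.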

Measured: AC50

Cellular tumor antigen p53 (Homo sapiens), sequence (P04637 whole entry, looked up): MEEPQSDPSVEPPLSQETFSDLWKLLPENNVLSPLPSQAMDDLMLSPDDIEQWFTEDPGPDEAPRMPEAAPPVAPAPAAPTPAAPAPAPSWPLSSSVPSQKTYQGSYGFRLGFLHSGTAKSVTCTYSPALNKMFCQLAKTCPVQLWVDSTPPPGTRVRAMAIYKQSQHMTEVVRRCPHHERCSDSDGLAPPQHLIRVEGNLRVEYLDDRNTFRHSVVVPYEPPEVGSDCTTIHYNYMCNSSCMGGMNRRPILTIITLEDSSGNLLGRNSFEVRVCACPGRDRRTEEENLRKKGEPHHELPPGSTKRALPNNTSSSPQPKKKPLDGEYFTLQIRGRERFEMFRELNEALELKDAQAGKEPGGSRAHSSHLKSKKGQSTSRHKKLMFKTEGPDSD
human Retinoic Acid Receptor gamma (RARg), RARG (gene 5916), sequence (P13631 whole entry, looked up, the tested form may be a part): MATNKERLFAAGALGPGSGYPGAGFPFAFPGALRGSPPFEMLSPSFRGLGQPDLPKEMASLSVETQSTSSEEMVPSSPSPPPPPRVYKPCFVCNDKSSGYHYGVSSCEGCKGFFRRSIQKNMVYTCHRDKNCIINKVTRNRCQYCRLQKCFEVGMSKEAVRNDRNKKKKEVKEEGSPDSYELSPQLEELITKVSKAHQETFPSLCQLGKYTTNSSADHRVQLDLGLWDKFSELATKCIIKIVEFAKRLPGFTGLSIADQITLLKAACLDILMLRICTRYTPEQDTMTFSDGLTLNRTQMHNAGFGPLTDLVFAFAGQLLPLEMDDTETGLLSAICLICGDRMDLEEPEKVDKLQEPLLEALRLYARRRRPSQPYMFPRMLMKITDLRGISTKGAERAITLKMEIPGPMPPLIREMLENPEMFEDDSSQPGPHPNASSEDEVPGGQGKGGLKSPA
Peroxisome proliferator-activated receptor gamma (Homo sapiens), sequence (P37231 whole entry, looked up, the tested form may be a part): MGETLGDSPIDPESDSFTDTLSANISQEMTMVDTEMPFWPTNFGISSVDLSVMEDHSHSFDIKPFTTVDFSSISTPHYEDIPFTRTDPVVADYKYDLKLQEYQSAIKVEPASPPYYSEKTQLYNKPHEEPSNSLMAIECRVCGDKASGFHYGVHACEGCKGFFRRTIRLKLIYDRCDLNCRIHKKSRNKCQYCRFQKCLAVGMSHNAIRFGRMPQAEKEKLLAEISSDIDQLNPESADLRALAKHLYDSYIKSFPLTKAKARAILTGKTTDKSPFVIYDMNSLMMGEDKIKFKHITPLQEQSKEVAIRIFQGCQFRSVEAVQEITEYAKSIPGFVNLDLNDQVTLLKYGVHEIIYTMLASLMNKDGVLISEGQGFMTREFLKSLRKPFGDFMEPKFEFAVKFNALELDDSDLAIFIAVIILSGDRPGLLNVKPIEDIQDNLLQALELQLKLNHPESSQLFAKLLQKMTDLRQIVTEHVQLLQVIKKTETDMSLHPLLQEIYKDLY
human Peroxisome Proliferator-activated Receptor alpha (PPARa), PPARA (gene 5465), sequence (Q07869 whole entry, looked up, the tested form may be a part): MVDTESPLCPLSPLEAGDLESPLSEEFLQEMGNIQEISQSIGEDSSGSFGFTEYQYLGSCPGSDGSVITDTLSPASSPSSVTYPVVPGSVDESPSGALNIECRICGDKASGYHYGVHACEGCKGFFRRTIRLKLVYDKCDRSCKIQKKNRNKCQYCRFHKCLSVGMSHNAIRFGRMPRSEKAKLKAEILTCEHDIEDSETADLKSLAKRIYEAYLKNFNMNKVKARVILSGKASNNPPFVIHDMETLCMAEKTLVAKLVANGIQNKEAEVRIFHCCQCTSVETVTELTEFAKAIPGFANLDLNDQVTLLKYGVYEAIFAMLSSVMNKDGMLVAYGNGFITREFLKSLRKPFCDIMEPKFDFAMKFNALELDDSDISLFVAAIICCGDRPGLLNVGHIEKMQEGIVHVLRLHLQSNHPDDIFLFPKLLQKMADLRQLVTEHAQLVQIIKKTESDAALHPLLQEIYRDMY
human RAR-related Orphan Receptor beta (RORb), RORB (gene 6096), sequence (Q92753 whole entry, looked up, the tested form may be a part): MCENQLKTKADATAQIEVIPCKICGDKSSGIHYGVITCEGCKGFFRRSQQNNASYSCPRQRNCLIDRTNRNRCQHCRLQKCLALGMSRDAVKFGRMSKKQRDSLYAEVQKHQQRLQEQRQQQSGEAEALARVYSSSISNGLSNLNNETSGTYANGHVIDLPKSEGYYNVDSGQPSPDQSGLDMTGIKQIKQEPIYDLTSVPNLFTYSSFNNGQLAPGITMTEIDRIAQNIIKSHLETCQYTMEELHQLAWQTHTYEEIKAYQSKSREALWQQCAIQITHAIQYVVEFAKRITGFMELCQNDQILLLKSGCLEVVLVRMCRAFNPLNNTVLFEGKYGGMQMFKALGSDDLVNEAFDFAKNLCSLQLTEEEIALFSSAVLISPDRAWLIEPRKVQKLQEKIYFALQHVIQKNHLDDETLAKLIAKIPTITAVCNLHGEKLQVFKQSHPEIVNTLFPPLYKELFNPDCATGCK
Retinoic acid receptor alpha (Homo sapiens), sequence (P10276 whole entry, looked up, the tested form may be a part): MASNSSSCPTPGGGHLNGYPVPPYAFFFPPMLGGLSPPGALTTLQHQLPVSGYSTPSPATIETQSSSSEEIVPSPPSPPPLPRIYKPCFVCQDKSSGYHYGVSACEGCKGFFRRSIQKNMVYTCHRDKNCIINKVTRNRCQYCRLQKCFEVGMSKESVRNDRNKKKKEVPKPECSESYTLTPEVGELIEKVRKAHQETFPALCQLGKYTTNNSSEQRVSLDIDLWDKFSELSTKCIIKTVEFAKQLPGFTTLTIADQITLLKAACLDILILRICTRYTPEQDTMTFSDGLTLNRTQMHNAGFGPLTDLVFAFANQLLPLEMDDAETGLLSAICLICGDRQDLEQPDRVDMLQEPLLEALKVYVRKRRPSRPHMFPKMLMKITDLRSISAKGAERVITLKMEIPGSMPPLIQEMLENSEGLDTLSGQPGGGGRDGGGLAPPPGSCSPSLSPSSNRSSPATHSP
Retinoic acid receptor RXR-alpha (Homo sapiens), sequence (P19793 whole entry, looked up, the tested form may be a part): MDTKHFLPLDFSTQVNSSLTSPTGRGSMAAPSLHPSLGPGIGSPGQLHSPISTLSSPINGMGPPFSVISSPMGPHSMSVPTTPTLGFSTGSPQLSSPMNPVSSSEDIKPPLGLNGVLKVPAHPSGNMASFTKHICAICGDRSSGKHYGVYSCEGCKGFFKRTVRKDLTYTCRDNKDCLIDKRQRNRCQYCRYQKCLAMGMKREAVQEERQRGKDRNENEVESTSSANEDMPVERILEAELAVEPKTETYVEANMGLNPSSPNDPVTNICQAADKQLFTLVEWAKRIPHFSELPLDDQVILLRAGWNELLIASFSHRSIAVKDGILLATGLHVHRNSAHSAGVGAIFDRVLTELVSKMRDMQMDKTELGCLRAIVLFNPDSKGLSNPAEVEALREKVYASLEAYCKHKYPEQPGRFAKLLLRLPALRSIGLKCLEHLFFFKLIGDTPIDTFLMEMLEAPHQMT
human Peroxisome Proliferator-activated Receptor delta (PPARd), PPARD (gene 5467), sequence (Q03181 whole entry, looked up): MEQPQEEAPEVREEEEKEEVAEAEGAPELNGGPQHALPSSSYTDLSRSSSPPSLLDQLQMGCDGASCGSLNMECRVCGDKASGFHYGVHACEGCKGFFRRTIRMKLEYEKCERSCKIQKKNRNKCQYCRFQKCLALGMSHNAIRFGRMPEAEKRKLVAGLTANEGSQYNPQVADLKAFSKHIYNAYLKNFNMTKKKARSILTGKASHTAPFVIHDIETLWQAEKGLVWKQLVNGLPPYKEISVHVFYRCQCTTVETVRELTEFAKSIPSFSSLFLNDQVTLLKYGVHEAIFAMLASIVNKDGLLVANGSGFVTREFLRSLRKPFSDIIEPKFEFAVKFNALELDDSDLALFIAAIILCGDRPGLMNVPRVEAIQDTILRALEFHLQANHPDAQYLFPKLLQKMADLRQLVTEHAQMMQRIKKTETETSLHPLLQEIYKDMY
human Retinoic Acid Receptor beta (RARb), RARB (gene 5915), sequence (P10826 whole entry, looked up, the tested form may be a part): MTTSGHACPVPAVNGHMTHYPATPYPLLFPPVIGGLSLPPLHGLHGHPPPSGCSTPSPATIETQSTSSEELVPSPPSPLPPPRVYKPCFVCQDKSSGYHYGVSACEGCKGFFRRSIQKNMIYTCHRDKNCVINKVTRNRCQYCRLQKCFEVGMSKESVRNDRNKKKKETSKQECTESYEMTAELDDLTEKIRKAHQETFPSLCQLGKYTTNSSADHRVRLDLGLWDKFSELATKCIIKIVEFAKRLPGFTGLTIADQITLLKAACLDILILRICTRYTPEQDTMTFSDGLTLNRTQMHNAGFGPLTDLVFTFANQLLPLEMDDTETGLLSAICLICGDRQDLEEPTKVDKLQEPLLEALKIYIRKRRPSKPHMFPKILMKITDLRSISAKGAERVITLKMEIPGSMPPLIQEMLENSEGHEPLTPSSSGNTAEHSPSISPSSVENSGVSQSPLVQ
Nuclear receptor subfamily 1 group I member 2 (Homo sapiens), sequence (O75469 whole entry, looked up, the tested form may be a part): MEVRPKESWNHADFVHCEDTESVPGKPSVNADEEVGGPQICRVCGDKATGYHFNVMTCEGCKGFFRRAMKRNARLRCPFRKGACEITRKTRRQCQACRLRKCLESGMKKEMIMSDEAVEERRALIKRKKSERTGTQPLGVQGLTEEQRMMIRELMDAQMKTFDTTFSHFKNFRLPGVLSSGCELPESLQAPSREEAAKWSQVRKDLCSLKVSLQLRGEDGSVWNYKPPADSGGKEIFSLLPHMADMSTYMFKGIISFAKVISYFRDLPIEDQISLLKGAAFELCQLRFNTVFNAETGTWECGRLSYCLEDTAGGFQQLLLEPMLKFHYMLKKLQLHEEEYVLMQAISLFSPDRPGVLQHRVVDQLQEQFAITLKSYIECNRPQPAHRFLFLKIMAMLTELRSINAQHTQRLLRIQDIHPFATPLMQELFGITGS

CCC1CO1 (stereo not given)
inactive: [1] | [2] | [3] | [4] | [5] | [6] | [7] | [8] | [9] | [10]

O=C1OC(=O)C(F)(F)C1(F)F
inactive: [1] | [2] | [3] | [4] | [5] | [11] | [7] | [12] | [13] | [14]

O=S(=O)(c1ccc(OCc2ccccc2)cc1)c1ccccc1O
active: [2] 8.89 µM | [3] 31.9 µM | [4] 33.4 µM | [12] 0.66 µM | [8] 3.73 µM
inactive: [1] | [5] | [6] | [14]

OCC1CCC(CO)CC1 (stereo not given)
inactive: [1] | [2] | [3] | [4] | [5] | [6] | [7] | [12] | [13]

COC(=O)C(F)(F)C(F)(F)C(F)(F)C(F)(F)C(F)(F)F
inactive: [1] | [2] | [3] | [4] | [5] | [6] | [11] | [13]

CC(=O)Nc1ccc(S(N)(=O)=O)cc1
inactive: [1] | [2] | [3] | [4] | [5] | [6] | [8] | [13] | [9] | [14]

CCCCCCCCCCCCCC[n+]1ccccc1
inactive: [1] | [3] | [4] | [6] | [11] | [7] | [13] | [14]
active: [2] 0.172 µM | [5] 177 µM | [12] 13.6 µM

Brc1cc(Br)c(Oc2c(Br)cc(Br)c(Br)c2Br)cc1Br
inactive: [1] | [2] | [3] | [4] | [5] | [6] | [11] | [12] | [8] | [14]

Oc1cccc2c(O)cccc12
active: [2] 8.25 µM | [12] 48.4 µM
inactive: [1] | [3] | [4] | [5] | [6] | [8] | [9] | [14]

CC(C)(O)C(=O)c1ccccc1
active: [8] 30 µM
inactive: [1] | [2] | [3] | [4] | [5] | [6] | [11] | [7] | [10] | [14]

CCC(=O)O
inactive: [1] | [2] | [3] | [4] | [5] | [6] | [7] | [12] | [8] | [10] | [14]

CCCCCCC(C)(C)C(=O)O
active: [2] 117 µM | [5] 18 µM | [12] 46.3 µM
inactive: [1] | [3] | [4] | [6] | [7] | [8] | [13]

CCCCCCCCCCCC[N+](C)(C)CCCCCCCCCCCC
inactive: [1] | [5] | [6] | [7] | [12] | [8] | [9] | [14]
active: [2] 10.4 µM | [3] 5.23 µM | [4] 10.4 µM | [13] 27.3 µM

FC(F)=C(F)C(F)(F)C(F)(F)C(F)(F)C(F)F
inactive: [1] | [2] | [3] | [4] | [5] | [6] | [12] | [8] | [9] | [14]

FC(F)(F)N1C(F)(F)C(F)(F)OC(F)(F)C1(F)F
inactive: [1] | [2] | [3] | [4] | [5] | [6] | [11] | [7] | [12] | [9] | [10]

C=CC(=O)OCCC(F)(F)C(F)(F)C(F)(F)C(F)(F)C(F)(F)C(F)(F)F
active: [2] 18.6 µM
inactive: [1] | [3] | [4] | [5] | [6] | [7] | [12] | [8] | [9] | [10] | [14]

CCOC=C(C(=O)OCC)C(=O)OCC
inactive: [1] | [2] | [3] | [4] | [5] | [6] | [12] | [13] | [14]

FC(F)(F)C1(F)C(F)(F)C(F)(F)C(F)(F)C(F)(C(F)(F)F)C1(F)F (stereo not given)
inactive: [1] | [2] | [3] | [4] | [5] | [6] | [7] | [13] | [14]

C[C@]12CC[C@@H]3c4ccc(O)cc4CC[C@H]3[C@@H]1CC[C@@H]2OC(=O)CCC1CCCC1
inactive: [1] | [3] | [4] | [5] | [6] | [8] | [10] | [14]
active: [2] 21.5 µM

Nc1ccc(O)c(C(=O)O)c1
inactive: [1] | [2] | [3] | [4] | [5] | [6] | [11] | [12] | [8] | [13] | [9]

CCCCN(C)C
inactive: [1] | [2] | [3] | [4] | [5] | [6] | [11] | [7] | [13] | [9] | [10] | [14]

O=C(O)CN(CCCN(CC(=O)O)CC(=O)O)CC(=O)O
active: [2] 6.54 µM
inactive: [1] | [3] | [4] | [5] | [6] | [11] | [7] | [13] | [9] | [14]

From PubChem BioAssay (EPA / NIEHS)
